Data from PubChem BioAssay AID1851 (National Center for Advancing Translational Sciences (NCATS), 2009).
In all, about 16,000 compounds went through this assay and about 4,000 (25%) were called active. Roughly 26% stayed inconclusive and do not appear here. These entries were drawn from the full list. Unmarked numbers belong to inactive results. The call rests on the fitted dose curve; in most records, active means well fitted curve in the direction sought with a large enough effect; inconclusive means small, poorly fitted or top-dose-only effect, or effect the other way; inactive means no such curve, though single readings can be large or run the other way.

The compounds below were run against Cytochrome P450 2C9 (Homo sapiens) (UniProt P11712) (assay: Cytochrome panel assay with activity outcomes). Conditions: recombinant CYP, pro-luciferin dealkylation, luminescence, p450-cyp2c9; series mostly up to 57.1 µM; activity, negative = inhibition: at the top concentration.
On the % scale 0 is the no-effect control and ±100 the full control effect.

Cytochrome P450 2C9 (Homo sapiens), sequence (P11712 whole entry, looked up): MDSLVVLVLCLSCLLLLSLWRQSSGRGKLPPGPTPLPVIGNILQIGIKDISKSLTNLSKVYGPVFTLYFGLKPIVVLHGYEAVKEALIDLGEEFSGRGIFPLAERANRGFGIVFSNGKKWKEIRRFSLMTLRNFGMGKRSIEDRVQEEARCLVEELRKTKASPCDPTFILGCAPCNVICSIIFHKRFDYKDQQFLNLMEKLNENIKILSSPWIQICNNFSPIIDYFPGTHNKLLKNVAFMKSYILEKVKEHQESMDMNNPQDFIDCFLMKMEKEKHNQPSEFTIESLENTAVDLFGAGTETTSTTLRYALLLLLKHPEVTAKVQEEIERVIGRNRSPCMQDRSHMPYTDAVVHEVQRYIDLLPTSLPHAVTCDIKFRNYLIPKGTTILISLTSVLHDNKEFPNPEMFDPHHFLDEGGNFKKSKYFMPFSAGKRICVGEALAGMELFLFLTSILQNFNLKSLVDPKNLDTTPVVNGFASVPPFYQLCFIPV

Structure (SMILES) | activity, negative = inhibition | AC50
COc1cccc(Cn2c(=O)c(-c3cccs3)nc3cnc(OC)nc32)c1 | – | 3.16 µM (active)
CC(C)NC(=O)N1CCC2(CC1)CCN(C(=O)c1cccn1C)CC2 | 23.2% | –
O=C(c1cccc(F)c1)N1CCC2(CCCN(c3ccccc3)C2)CC1 | – | 10 µM (active)
O=C(CSc1nc2ccccc2s1)N1c2ccccc2Sc2ccccc21 | – | 1.12 µM (active)
Cc1ccc(C)c(-c2nn(-c3cc(N4CCN(CCO)CC4)ccc3[N+](=O)[O-])c(=O)c3ccccc23)c1 | – | 12.6 µM (active)
COc1ccc(CCN2C(=NC(=O)CCC(=O)O)SC3CS(=O)(=O)CC32)cc1 (stereo not given) | -18.3% | –
c1ccc2c(-n3ccnc3)nc(-c3ccoc3)nc2c1 | -6.66% [at 2.29 µM] | –
CCOC(=O)C[C@@H](C(=O)OCC)[C@@H]1CCCCC1=O | 19.8% [at 11.4 µM] | –
c1ccc2c(Nc3ccncc3)nc(-c3ccoc3)nc2c1 | -11.6% [at 2.29 µM] | –
CCOc1ccc(/C(O)=C2/C(=O)C(=O)N(CCOCCO)C2c2cccnc2)cc1 (stereo not given) | -25.7% | –
COc1ccc(NC(=O)CSc2nnc(Cc3cccn3C)n2CCc2ccccc2)c(OC)c1 | – | 11.2 µM (active)
Cc1cnc(CNc2nc(-c3cccnc3)nc3ccccc23)cn1 | 16.9% [at 2.29 µM] | –
COc1ccc(NC(=O)C23CC4CC(C2)CC(n2cnc(Br)n2)(C4)C3)c(C)c1 | -24.1% | –
CN(Cc1ccco1)c1ncncc1-c1cccnc1 | 10.8% [at 2.29 µM] | –
c1ccc(CCN2CCN=C2Cc2ccccc2)cc1 | -8.28% [at 11.4 µM] | –
CCOC(=O)N/N=C/c1ccc(C)o1 | -28.6% | –
CCOC(=O)N1CCN(S(=O)(=O)Cc2ccccc2)CC1 | -29.3% | –
COc1ccc2[nH]cc(CCNc3ncncc3-c3ccccc3OC)c2c1 | – | 0.251 µM (active)
c1cncc(CNc2ncn[nH]2)c1 | -1.61% [at 11.4 µM] | –
COc1ccc(Oc2nc(C)cc(C)c2S(=O)(=O)c2ccc(C)cc2)cc1 | – | 14.1 µM (active)
C#CCSc1nncn1C(=O)/C=C/c1ccccc1 | – | 3.98 µM (active)
Cc1noc(NS(=O)(=O)c2cccc3c(N(C)C)cccc23)c1C | – | 0.631 µM (active)
O=[N+]([O-])c1ccc(N2CCN(Cc3ccccc3)CC2)c(S(=O)(=O)N2CCOCC2)c1 | – | 17.8 µM (active)

Structure (SMILES) | activity, negative = inhibition | AC50
COc1nc(OCCNC(C)=O)nc(N(C)C)n1 | -4.85% | –
CCNc1ncc2nc(-c3ccccc3)c(=O)n(Cc3cccc(OC)c3)c2n1 | -22.8% | –
Clc1ccccc1-c1nc(-c2ccncc2)no1 | -19.4% [at 11.4 µM] | –
CCc1ccc(Nc2ncccc2C#N)cc1 | – | 17.8 µM (active)
O=C(Cn1c(C(F)(F)F)nc2ccccc21)c1ccccc1 | – | 10 µM (active)
Cc1cc(Cc2c(C)c(C)c(Cc3cc(C)cc(C(C)(C)C)c3O)c(C)c2C)c(O)c(C(C)(C)C)c1 | 9.35% [at 11.4 µM] | –
CC1CCN(C(=O)CSc2nc3cccnc3n2C)CC1 | -8.16% | –
CCCS(=O)(=O)N1CCN(CC2CC=CCC2)CC1 (stereo not given) | -43.6% | –
Cc1ccc(NS(=O)(=O)c2cc(C(=O)N3CCc4ccccc4C3)ccc2Cl)cc1 | – | 2.51 µM (active)
N=C1SCC(=O)N1c1nc(-c2ccccc2)cs1 | -16.5% | –
CC(CCC(=O)O)(c1cc(Br)c(O)c(Br)c1)c1cc(Br)c(O)c(Br)c1 | – | 3.16 µM (active)
Cc1nc(SCC(=O)Nc2c(C)nn(C)c2C)c2cnn(-c3ccccc3)c2n1 | – | 2.51 µM (active)
Cc1cc(C)n2c(SCC(=O)N(C)C3CCS(=O)(=O)C3)nnc2n1 (stereo not given) | -6.22% | –
N[C@H](CCC(=O)NCS(=O)(=O)O)C(=O)O | -16.3% | –
O=C1/C(=C\c2ccc(Br)o2)SC(=Nc2ccccc2)N1c1ccccc1 | – | 0.398 µM (active)
CCOC(=O)N1CCN(C(=O)c2ccc3nc(N4CCC(C)CC4)sc3c2)CC1 | – | 2.51 µM (active)
CN(Cc1ccco1)c1ccnc(-c2cccnc2)n1 | 16.4% [at 2.29 µM] | –
Clc1ccc(C2=C3CCCCn4c(-c5ccccc5)c[n+](c43)C2)cc1 | -19.6% | –
Cc1noc(C)c1-c1ccc2ncnc(NCc3cccs3)c2c1 | -7.45% [at 2.29 µM] | –
O=C(O)CCC(=O)c1ccc(Cl)cc1 | 18.6% [at 11.4 µM] | –
Cc1cccc(N2CCN(c3ccc(NC(=O)/C=C(/C(=O)O)c4ccccc4)cc3)CC2)c1 | -27% | –
CC(=O)OCC(=O)[C@@]1(OC(C)=O)[C@H](C)C[C@H]2[C@@H]3C[C@H](F)C4=CC(=O)C=C[C@@]4(C)[C@]3(F)[C@H](O)C[C@@]21C | -50.1% [at 25.6 µM] | –
